An excerpt weighted towards active compounds, which were near 3.5% of everything screened.
MITF primary: MITF inhibitors, primary screen, biochemical, AlphaScreen, human; AlphaScreen MITF homodimerization, bead proximity signal; inhibition, % at 2.6 µM; 650,000 tested, 0.91% active; in the data active = inhibition above about 50%
GPR151 ag: activators of human GPR151, primary screen, cell-based, PathHunter beta-arrestin, luminescence. G-protein coupled receptor 151 (Homo sapiens), Q8TDV0. PathHunter beta-arrestin GPR151 cells. activation, % at 11.2 µM. 650,000 tested, 1% active. AID 1508602, 2020; in the data active = activation above about 4.9%
Target sequence (Q8TDV0 whole entry, looked up): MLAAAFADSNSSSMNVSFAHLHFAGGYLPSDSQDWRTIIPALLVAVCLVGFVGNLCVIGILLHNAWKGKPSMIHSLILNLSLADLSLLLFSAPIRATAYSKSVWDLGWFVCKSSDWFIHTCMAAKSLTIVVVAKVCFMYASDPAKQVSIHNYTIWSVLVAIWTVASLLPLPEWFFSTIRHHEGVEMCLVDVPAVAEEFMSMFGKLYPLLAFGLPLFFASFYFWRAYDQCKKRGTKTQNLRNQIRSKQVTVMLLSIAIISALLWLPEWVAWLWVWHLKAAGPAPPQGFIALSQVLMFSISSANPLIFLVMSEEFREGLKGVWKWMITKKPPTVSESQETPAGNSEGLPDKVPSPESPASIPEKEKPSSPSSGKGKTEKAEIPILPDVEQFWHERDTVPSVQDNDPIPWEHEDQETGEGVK
TEAD-YAP block: TEAD-YAP interaction inhibition, primary screen, TEAD-YAP interaction inhibitor project, luminescence, HEK-TIYL cells | 640,000 tested, 1.4% active | AID 1259422, 2018 | inhibition, % at 9.12 µM | TEAD-Gal4/YAP UAS-luciferase luminescence; in the data active = inhibition above about 32%
FBW7 act: FBW7 E3 ligase activators, primary screen, biochemical, AlphaScreen, human | normalized activity (activation), % at 26.1 µM | 650,000 tested, 0.13% active | AlphaScreen FBW7–phospho-cyclin E peptide binding, activator screen | AID 1259310, 2017 | F-box/WD repeat-containing protein 7 (Homo sapiens), Q969H0; in the data active = normalized activity above about 1.9%;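 note: purified mutant Fbw7 with reduced substrate affinity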
GPR151 confirm: GPR151 activators, triplicate retest, confirmation, cell-based, PathHunter beta-arrestin, luminescence. AID 1508609, 2020. 6,700 tested, under 10 active. activation, % at 11.2 µM. GPR151 PathHunter beta-arrestin cells, 90 min; % of EA-reagent control over plate median. shares compounds with GPR151 ag;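 active = mean percent activation across replicates above the confirmation screen cutoff of 4.91%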
GPR119 counter: GPR119 activators in beta-arrestin cells, counter-screen for GPR151 activator project, cell-based, PathHunter beta-arrestin, luminescence, triplicate | shares compounds with GPR151 ag | AID 1508611, 2020 | 90 min; 0 = compound-well median, 100 = enzyme-acceptor control | 6,700 tested, 0.3% active | activation, % at 11.2 µM;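 active = mean percent activation in the counterscreen above 29.09%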;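 note: counterscreen on off-target GPR119 to flag nonselective hits from the GPR151 activator screen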
Large screens that a line does not name were inactive (follow-up assays come after a bar, where shown).

CCOC(=O)CCNC(=O)COc1ccc(N(C)Cc2ccc(F)cc2)nn1	none
CCCn1cnc2sc(C(=O)Nc3ccccc3OC)c(C)c2c1=O	GPR151 ag 11 | GPR151 confirm inactive | GPR119 counter inactive
COc1ccc2c(CNCc3ccc(F)cc3)c(C(=O)O)n(Cc3ccc(C)cc3)c2c1	GPR151 ag 7.8 | GPR151 confirm inactive | GPR119 counter inactive
CC(CC(=O)Nc1cc([N+](=O)[O-])ccc1Cl)c1ccccc1 (stereo unspecified)	none
CCC(=O)C1=C(c2ccc(C(C)(C)C)cc2)N(C(=O)CC)n2cnnc2S1	GPR151 ag 6.4, TEAD-YAP block 67 | GPR151 confirm inactive | GPR119 counter inactive
CCCNC(=O)C1CCC(CNS(=O)(=O)c2ccc(OC)cc2)CC1 (stereo unspecified)	none
CC(C)C(=O)OCCN1C(=O)c2cccc3c(N4CCCCC4)ccc(c23)C1=O	none
Cc1cccc(C(=O)NCCCN(C)C)c1	GPR151 ag 7.7 | GPR151 confirm inactive | GPR119 counter inactive
Cc1ccc(C)c(S(=O)(=O)NC(C)C(=O)Nc2ccc(Cl)c(Cl)c2)c1 (stereo unspecified)	GPR151 ag 5.9 | GPR151 confirm inactive | GPR119 counter inactive
Cc1ccc(N2C(=O)c3ccc(C(=O)c4cccc([N+](=O)[O-])c4)cc3C2=O)cc1C	none
COc1ccc(OC(=O)COc2ccccc2Cl)cc1	GPR151 ag 7.8 | GPR151 confirm inactive | GPR119 counter inactive
Nc1ncc(N=Nc2cc(C(=O)O)ccc2Cl)s1	none
COc1cccc(CC(=O)n2nc(N)c3cc4ccc(OC)cc4nc32)c1	none
C=CCSc1nc2sc(C)c(C)c2c(=O)n1C	none
CCc1ccc(Nc2nc(N3CCCC3)nc(N3CCCC3)n2)cc1	GPR151 ag 4.9 | GPR151 confirm inactive | GPR119 counter inactive
O=C1N(C2CCCC2)C[C@@H]2C[C@@H](c3cccn3-c3nccs3)N3CCC[C@@]123	GPR151 ag 6.4 | GPR151 confirm inactive | GPR119 counter inactive
COCCNCCCCOc1c(Cl)cc(C)cc1Br	none
Cc1ccc(N2CC(C(=O)Nc3ccccc3C(N)=O)CC2=O)cc1 (stereo unspecified)	none
N#Cc1ccc(NN2C(=O)c3cc(Cl)c(Cl)cc3C2=O)c([N+](=O)[O-])c1	GPR151 ag 7.0 | GPR151 confirm inactive | GPR119 counter inactive
Cc1cccc(CNC(=O)C2CC23CCN(C(=O)c2cc(-c4ccccc4)no2)CC3)n1 (stereo unspecified)	none
Cc1cc(OC(C)C(=O)NNC(=O)Nc2cccc(Cl)c2Cl)ccc1[N+](=O)[O-] (stereo unspecified)	GPR151 ag 6.1 | GPR151 confirm inactive | GPR119 counter inactive
O=C(COC(=O)CN1C(=O)c2cccc([N+](=O)[O-])c2C1=O)OCN1C(=O)c2ccccc2C1=O	GPR151 ag 4.9 | GPR151 confirm inactive | GPR119 counter inactive
NC(Cc1cc(I)c(Oc2ccc(O)c(I)c2)c(I)c1)C(=O)O (stereo unspecified)	GPR151 ag 6.4 | GPR151 confirm inactive | GPR119 counter inactive
COc1ccc(S(=O)(=O)NCC(c2ccco2)N(C)C)cc1F (stereo unspecified)	GPR151 ag 6.5 | GPR151 confirm inactive | GPR119 counter inactive
O=C(Nc1cccc([N+](=O)[O-])c1)C1CC1	none
O=S(=O)(c1ccc(Oc2ccc(S(=O)(=O)N3CCC4(CC3)OCCO4)cc2)cc1)N1CCC2(CC1)OCCO2	GPR151 ag 8.5 | GPR151 confirm inactive | GPR119 counter inactive
COC(=O)C1=C(C)Nc2nnnn2C1c1ccc(OC)cc1 (stereo unspecified)	none
CCC(=O)N1c2ccccc2-c2nnc(SC)nc2OC1c1ccc(OC)cc1 (stereo unspecified)	GPR151 ag 5.6 | GPR151 confirm inactive | GPR119 counter inactive
CC1=CC(C)C2COC(c3ccccc3O)C1C2 (stereo unspecified)	GPR151 ag 5.3 | GPR151 confirm inactive | GPR119 counter inactive
COc1cc(OC)cc(C(=O)Oc2cc(C)[nH]c(=O)c2[N+](=O)[O-])c1	none
Cc1cc(C)nc(SCC(=O)Nn2cnnc2)n1	GPR151 ag 7.1 | GPR151 confirm inactive | GPR119 counter inactive

Screening results as filed in PubChem.
